In PubChem BioAssay AID1578 (Sanford-Burnham Center for Chemical Genomics, 2009):
The whole screen tested about 290,000 compounds, of which about 3,000 (1%) were called active. Cut-off read from the data, not from the text of the source: active = inhibition mostly above about 36% (no sharp cut-off); inactive = mostly below about 34%. Only a selection was taken, and actives are over-represented in it overall.

Test: inhibition of NOD1-driven NF-kB reporter – cell-based, luminescence, uHTS, primary screen (AID 1578);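 note: HEK-293T reporter cells stimulated with the NOD1 agonist gamma-tri-DAP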
Details: NOD1-driven NF-kB luciferase reporter cells, at 4 µM, hits give high values

| Compound | inhibition |
| --- | --- |
| Cc1ccc(C(NC(=O)NCCCN2CCOCC2)=C(Cl)Cl)cc1F | 34.4% (inactive) |
| CC1(C)CC(=O)c2c(O)cc(O)cc2O1 | -18.9% (inactive) |
| O=[N+]([O-])c1ccc(COc2ccc(-c3[nH]ncc3-c3ccc(Cl)cc3)c(O)c2)cc1 | 5.4% (inactive) |
| Cc1cnc(CN(C)Cc2nc(Cc3cccc(C(F)(F)F)c3)no2)[nH]1 | -15.7% (inactive) |
| Clc1cncc(Cl)c1N/N=C/c1ccncc1 | 75.3% (active) |
| COc1ccc2[nH]cc(/C=N/NS(=O)(=O)c3ccc(C)cc3)c2c1 | 44% (active) |
| CN(C)CCCC(=O)c1ccc2c(c1)OCO2 | -10.8% (inactive) |
| Cc1ccc(Nc2nc(CSc3nnc(-c4cccnc4)n3-c3ccccc3F)cs2)cc1 | 18.9% (inactive) |
| Cc1[nH][nH]c(=O)c1C(c1c(C)[nH][nH]c1=O)c1cn(Cc2ccc(Cl)c(Cl)c2)c2ccccc12 | -18.9% (inactive) |
| Cc1ccc(S(=O)(=O)N2CCN=C2SCc2ccccc2)cc1 | -1.7% (inactive) |
| Cc1cc(C)cc(Oc2ccc(N)cc2)c1 | -28.1% (inactive) |
| CCc1ccc(-c2cc(C)no2)cc1S(=O)(=O)N1CCN(c2ccc(F)cc2)CC1 | 5.8% (inactive) |
| Nc1nc(COc2ccccc2C=O)nc(Nc2ccccc2)n1 | -7.7% (inactive) |
| CN1CCN(S(=O)(=O)c2cccc(C(=O)N(c3ccccn3)C3CCCCC3)c2)CC1 | -0.4% (inactive) |
| O=C(Nc1ccc(NC(=O)c2ccccc2Cl)cc1)c1cccnc1 | -48.1% (inactive) |
| O=C(c1ccc(S(=O)(=O)Cc2cc(F)ccc2F)c([N+](=O)[O-])c1)N1CCCC1 | 5% (inactive) |
| COC(=O)CNC(c1ccccc1)c1cc(Br)ccc1NC(=O)CCN1CCOCC1 (stereo not drawn) | 35.8% (inactive) |
| CN(C)C1(CN=Cc2cc(Cl)cc([N+](=O)[O-])c2O)CCCCC1 | -19% (inactive) |
| CNC(=S)Nc1cccc2[nH]ncc12 | -6.5% (inactive) |
| CC(C)Cc1ccc(C(C)C(=N)N)cc1 (stereo not drawn) | 43% (active) |
| Cc1ccc(-n2c(C)cc(C3=NNC(=NC4CC4)SC3)c2C)cc1C | -21.7% (inactive) |
| CC1CCc2cc(F)ccc2N1C(=O)CSc1nnc2c(n1)[nH]c1ccc(F)cc12 (stereo not drawn) | 25.7% (inactive) |
| O=C(O)c1cc(-c2ccc(Cl)cc2)n(-c2ccccc2)n1 | -29.5% (inactive) |
| CCOc1ccc(C(=O)CCN2CCCCCC2)cc1 | 70.2% (active) |
| O=C(NCc1nc(-c2ccc(C(F)(F)F)cc2)no1)Nc1ccc(OC(F)(F)F)cc1 | 5.1% (inactive) |

| Compound | inhibition |
| --- | --- |
| CCn1c2ccccc2c2cc(/C=N/NC(=O)c3cc(O)cc(O)c3)ccc21 | 58.8% (active) |
| O=C(O)c1cccc(NC(=S)NCc2ccccc2)c1 | -23.1% (inactive) |
| CC1(C)C2C(Cl)(Cl)C2(C)c2ccccc2N1C=O (stereo not drawn) | -3.3% (inactive) |
| COc1ccc(NC(=O)CCNS(=O)(=O)c2cccc3nsnc23)cc1 | -14.3% (inactive) |
| CCOc1cc(/C=N/NC(=O)C(=O)NCc2ccc3c(c2)OCO3)ccc1OCC(=O)N1CCOCC1 | -4.3% (inactive) |
| CCOc1ccc(C(=O)N/N=C(\c2ccccc2)c2ccccn2)cc1 | 63.3% (inactive) |
| O=C(/C=C/c1ccccc1)Nc1ccc2c(c1)OCCO2 | -2.7% (inactive) |
| CCC(=O)Nc1c2c(nn1-c1ccccc1)CSC2 | -26% (inactive) |
| CCCC(C)NC(=O)/C=C/c1cccc([N+](=O)[O-])c1 (stereo not drawn) | -26.2% (inactive) |
| CS(=O)(=O)N1CCN(c2ccccc2NC(=S)NC(=O)c2ccccc2[N+](=O)[O-])CC1 | -7.4% (inactive) |
| COc1cccc(NC(=O)CN2C(=O)COc3ccc(Cl)cc32)c1 | 26.8% (inactive) |
| CCOc1ccccc1NC(=O)C(C)CC (stereo not drawn) | -23.5% (inactive) |
| Nc1nc(=S)[nH]c2c1C1(CCCC1)Cc1ccccc1-2 | 14.3% (inactive) |
| C(=N\Nc1nc2ccccc2[nH]1)/c1ccc2c(c1)OCCO2 | -1.4% (inactive) |
| Cc1c(C)c2ccc(O[C@@H]3O[C@H](CO)[C@H](O)[C@H](O)[C@H]3O)cc2oc1=O | -1% (inactive) |
| COc1ccc(-n2nc(C(=O)NCC(=O)N3CCCC(C)C3)c3ccccc3c2=O)cc1Cl (stereo not drawn) | -22.7% (inactive) |
| Cc1cc(C)c(C(=O)NC2CCCc3c2cnn3-c2cccc(C)c2C)o1 (stereo not drawn) | -10.7% (inactive) |
| COc1cccc(N2CCN(C(=O)c3cc4cc(Cl)ccc4[nH]3)CC2)c1 | -4.9% (inactive) |
| Cc1cc(C(=O)O/N=C(\N)c2ccc(C(C)(C)C)cc2)no1 | -2.5% (inactive) |
| Cc1cc(N/N=C/c2cccc([N+](=O)[O-])c2)nc(-n2nc(C)cc2C)n1 | -14.5% (inactive) |
| Cc1ccc(C(=O)NCC(=O)N2CCN(S(=O)(=O)c3cccs3)CC2)s1 | -28.4% (inactive) |
| CC1CN(Cc2ccccc2)c2ccccc2NC1=S (stereo not drawn) | 108% (active) |
| CC1=C(C(=O)OCc2ccccc2)C(c2cccc(Cl)c2Cl)NC(=O)N1CCCCCC(=O)O (stereo not drawn) | 8.9% (inactive) |
| O=C(Nc1ccc(Oc2ccc(Cl)cc2)c(Cl)c1)c1cc(I)cc(I)c1O | -14.3% (inactive) |
| [O-][n+]1c2c(c3c4non(O)c4ccc31)CCCC2 | 79.7% (active) |

| Compound | inhibition |
| --- | --- |
| O=C(NCc1ccccc1)C1CCC1 | -29% (inactive) |
| Fc1cccc2sc(Nc3nnc(-c4ccccc4)o3)nc12 | 52.7% (inactive) |
| Cc1ccc2occ(/C=N/NC(=O)c3ccccc3O)c(=O)c2c1 | -14.7% (inactive) |
| COc1ccc(NC(=O)Nc2nnc(-c3ccco3)s2)cc1 | -7.3% (inactive) |
| [S-]C(=Nc1ccc(Cl)cc1)N[n+]1ccccc1 | 104% (active) |
| CC1CCCC(C)N1C(=O)CSc1nc2c(c(=O)n(C)c(=O)n2C)n1C (stereo not drawn) | -1% (inactive) |
| N#C/C(=C(/O)CCl)c1nc2c(s1)CCc1ccccc1-2 | 78.6% (active) |
| Cc1ccc(/C=N/NC(=O)CNC(=O)c2ccc(S(=O)(=O)N3CCCC3)cc2)o1 | -10.1% (inactive) |
| Cc1ccc2c(Cl)cc(Cl)c(OCC(=O)NC(=O)NCc3ccco3)c2n1 | -16.8% (inactive) |
| COc1cc(/C=C/C(=O)c2ccc(Cl)s2)cc(OC)c1O | 76.4% (active) |
| CCOC(=O)N1CCN(C(=O)CN(C2CCCCC2)S(=O)(=O)c2c(C)cc(C)cc2C)CC1 | -2.2% (inactive) |
| N#CC1=C(S)N(c2ccc(F)cc2)C(c2ccco2)NC1=O (stereo not drawn) | -47.2% (inactive) |
| O=C(NCCCNC(=O)c1c(F)cccc1F)c1c(F)cccc1F | 1.4% (inactive) |
| Cn1c(=O)n(/N=C/c2ccccc2)c2ccccc21 | -23.6% (inactive) |
| CC(=O)Nc1ccc(S(=O)(=O)Nc2ccn(Cc3ccccc3Cl)n2)cc1 | -42.3% (inactive) |
| CC1(C)OC(=O)CC1C(=O)NCc1ccccc1 (stereo not drawn) | -18.4% (inactive) |
| Cc1ccc([N+](=O)[O-])cc1N(CC(=O)NCC1CCCO1)S(C)(=O)=O (stereo not drawn) | 60.2% (active) |
| COc1ccc(N2CCN(C(CNC(=O)C(=O)NCc3ccc4c(c3)OCO4)c3ccco3)CC2)cc1 (stereo not drawn) | -7.2% (inactive) |
| O=C(c1cc2ccccc2oc1=O)N(Cc1ccccc1)Cc1ccc2c(c1)OCO2 | 50.1% (active) |
| COc1cc(/C=N\NC(=O)c2ccc(-c3ccccc3)cc2)ccc1OCC(N)=O | -24.5% (inactive) |
| Nc1c2c(nc3ccccc13)CCCC2 | -26.6% (inactive) |
| Cc1cccc(C)c1-n1nnnc1S(=O)(=O)Cc1ccccc1Cl | -16.2% (inactive) |
| C/C(=N\Nc1ncc(Cl)cc1Cl)c1ccc(C#N)cc1 | -40.4% (inactive) |
| COC(=O)CC1=NN(c2nc3ccccc3s2)C(=O)/C1=C/N(C)C | -19.7% (inactive) |
| CCn1nc(C)c(Br)c1Nc1ccc(Br)cc1 | 7.5% (inactive) |

| Compound | inhibition |
| --- | --- |
| COC(=O)c1sccc1NC(=O)CSc1ccccc1NS(=O)(=O)c1ccccc1Cl | 5.3% (inactive) |
| O=C(O)/C=C/C(=O)NC1CC1 | -13.1% (inactive) |
| CCOc1cc(/C=N/O)ccc1OCc1ccc([N+](=O)[O-])cc1 | -20.2% (inactive) |
| COc1ccc(-c2nc3ccccc3n2Cc2ccccc2)cc1 | 14.3% (inactive) |
| O=C(NCCc1csc(-c2ccccc2)n1)c1c(F)cccc1Cl | -7.4% (inactive) |
| CCN(CC(=O)NCc1ccc(F)cc1)CC(=O)NC1CCCC1 | -35.5% (inactive) |
| Cc1ccc(-c2nnc(OCc3cccnc3)c3ccccc23)cc1 | -11.3% (inactive) |
| O=C(Nc1nnc(S(=O)(=O)N2CCCCC2)s1)c1ccc(Cl)cc1 | 37.5% (inactive) |
| C=CCSc1nc(C)c(CC(=C)C)c(=O)[nH]1 | -23.6% (inactive) |
| CC(=O)c1c(C)nn(CC(O)COc2ccc3ccccc3c2)c1C (stereo not drawn) | -16.4% (inactive) |
| NC(N)=NC(=S)Nc1ccc(Cl)cc1 | -15.3% (inactive) |
| Nc1cccc(N2C(=O)c3cccc4c(N)ccc(c34)C2=O)c1 | 5.7% (inactive) |
| CCN(CC)c1ncnnc1-c1ccccc1 | -22.1% (inactive) |
| Cc1ccc(S(=O)(=O)NC(CC(=O)O)c2cccs2)cc1 (stereo not drawn) | -21.8% (inactive) |
| Cc1cc(SCC(=O)c2cccs2)n2nc(C)c(-c3ccc(Cl)cc3)c2n1 | 79.4% (active) |
| Cc1ccc(NC2CCCN(C(=O)c3cccc(-c4ncc[nH]4)c3)C2)cc1C (stereo not drawn) | -0.1% (inactive) |
| O=C1CCCN1CCCNC(=S)Nc1ccc(Cl)cc1Cl | -41.9% (inactive) |
| CCOCCCNC(=O)NC(=O)CN1CCN(S(=O)(=O)c2ccc3c(c2)OCCO3)CC1 | -47% (inactive) |
| C=CCSc1nc(C)c(Cc2cccc3ccccc23)c(=O)[nH]1 | 41.9% (active) |
| COc1ccc(NC(=O)CCCn2cnc3ccccc3c2=O)cc1 | 9% (inactive) |
| O=C(OCCC1Oc2cccnc2NC1=O)c1ccc(Cl)cc1 (stereo not drawn) | -29.2% (inactive) |
| COC(=O)c1sc(NC(=O)CSc2nc3cccnc3n2C)nc1C | -10.6% (inactive) |
| CCCCc1nc2sc3c(SCCN(C)C)ncnc3c2c2c1CCC2 | -4.1% (inactive) |
